Laboratory results from ChEMBL document CHEMBL1157539, “Thousands of chemical starting points for antimalarial lead identification” (Nature, 2010).

Experiments:
Format in all cases: functional
Plasmodium falciparum [1] = test: GSK_TCMDC: Inhibition of Plasmodium falciparum 3D7 in whole red blood cells, using parasite LDH activity as an index of growth. Test compounds present at 2uM
Plasmodium falciparum [2] = test: GSK_TCMDC: Inhibition of Plasmodium falciparum Dd2 in whole red blood cells, using parasite LDH activity as an index of growth. Test compounds present at 2uM
HepG2 = test: GSK_TCMDC: Percent inhibition of human HepG2 cell line. Test compounds present at 10uM.

## CCOC(=O)c1c(CN2CCN(C)CC2)n(Cc2ccccc2)c2cc(Br)c(O)cc12
Plasmodium falciparum [1]
  Inhibition: 100%
Plasmodium falciparum [2]
  Inhibition: 46%
HepG2
  Inhibition: 11%

## CC(Cc1ccc(Oc2ccc(Cl)cc2)cc1)NCC(O)c1cccc(Cl)c1 (centres undefined)
Plasmodium falciparum [1]
  Inhibition: 99%
Plasmodium falciparum [2]
  Inhibition: 98%
HepG2
  Inhibition: 3%

## O=C(/C=C/c1ccc(Cl)c(Cl)c1)N1CCC(CN2CCC(c3c(Br)[nH]c4ccccc34)CC2)CC1
Plasmodium falciparum [1]
  Inhibition: 100%
Plasmodium falciparum [2]
  Inhibition: 99%
HepG2
  Inhibition: 41%
